Most compounds without a hit are left out; they make up all but 1.3% or so of the library.
GLD-1 TGE inh – GLD-1-TGE RNA interaction inhibition (C. elegans); Q17339; purified GLD-1 + fluorescein TGE RNA, fluorescence polarization; inhibition, % at 5.96 µM; actives 0.44% (n = 320,000); AID 2280;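 active = percent inhibition above a per-plate cutoff, the plate mean of test compounds plus 3 SD, cut at about 30% in these data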
Target sequence (Q17339 whole entry, looked up): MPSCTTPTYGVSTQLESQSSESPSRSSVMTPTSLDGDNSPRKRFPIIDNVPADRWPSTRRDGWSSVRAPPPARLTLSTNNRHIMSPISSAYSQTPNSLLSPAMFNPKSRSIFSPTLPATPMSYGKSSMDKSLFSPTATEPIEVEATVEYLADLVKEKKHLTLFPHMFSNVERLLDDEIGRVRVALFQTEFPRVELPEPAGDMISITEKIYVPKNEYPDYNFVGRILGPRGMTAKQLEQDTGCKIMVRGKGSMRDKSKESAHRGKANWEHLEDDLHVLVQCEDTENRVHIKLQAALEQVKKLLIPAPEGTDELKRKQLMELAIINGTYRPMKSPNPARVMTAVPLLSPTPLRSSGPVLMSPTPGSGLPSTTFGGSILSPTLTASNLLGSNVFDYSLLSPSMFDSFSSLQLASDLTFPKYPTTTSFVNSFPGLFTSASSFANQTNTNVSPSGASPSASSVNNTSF
MEX-5 binding – C. elegans MEX-5 TCR-2 RNA binding activity; activity score (negative = inhibition of binding), % at 10 µM; Q9XUB2; actives 0.38% (n = 300,000); MEX-5/FITC-TCR2 RNA binding, fluorescence polarization; hits give low values;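 active = inhibition past about -25% in most replicates, and total fluorescence under double the plate's negative control median, limit read from the data; inconclusive = replicates evenly split on the limit, or fluorescence at least double controls; inactive = too little inhibition in most replicates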
Bcl-xL primary – blocks human Bcl-xL binding to Bim BH3 peptide | GST-Bcl-xL / FITC-Bim BH3 peptide fluorescence polarization | actives 0.7% (n = 320,000) | Q07817 | AID 2129 | inhibition, % at 10.9 µM;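 active = inhibition above the mean of all tested compounds plus 3 SD, cutoff set per campaign, cut at about 30% in these data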;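 also: inhibitors lower millipolarization by displacing the labeled peptide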
EBV gp42 block – EBV gp42 inhibition. Q1HVG2. Fluorescence polarization binding assay, mP read-out. inhibition, % (tested at 21.74 µM). actives 0.42% (n = 220,000); in the data active = inhibition above about 50%
MCL1-BIM inh – disrupts human MCL1 binding to BIM-BH3 peptide; inhibition, % at 10.9 µM; actives 0.68% (n = 320,000); AID 2057; Q07820; GST-MCL1 / FITC-Bim-BH3 fluorescence polarization;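 active = inhibition above the mean inhibition of all tested compounds plus 3 SD, set per campaign, cut at about 40% in these data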;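 also: higher means more loss of mP so more displacement of Bim peptide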
Bcl-xL conf – counter-screen for MCL1 inhibitors: confirmation of human Bcl-xL inhibitors; actives 54% (n = 1,700); GST-Bcl-xL / FITC-Bim BH3 peptide FP binding; AID 2166; inhibition, % at 10.9 µM; shares compounds with MCL1-BIM inh;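 active = inhibition above a cutoff equal to the mean inhibition of all tested compounds plus 3 SD, cut at about 30% in these data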
MCL1 BIM confirm – MCL1-BIM-BH3 interaction inhibition, confirmation. shares compounds with MCL1-BIM inh. GST-MCL1 / FITC-Bim-BH3 fluorescence polarization. inhibition, % at 10.9 µM. actives 61% (n = 1,700). AID 2168;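 active = inhibition above the average of all tested compounds plus 3 SD, cut at about 40% in these data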
Hits are given with their value; n = inactive; u = inconclusive; x = no result shown; + = active, no number.

SMILES | GLD-1 TGE inh | MEX-5 binding | Bcl-xL primary | EBV gp42 block | MCL1-BIM inh | Bcl-xL conf | MCL1 BIM confirm
O=C(CNC(=O)c1ccccn1)N=Nc1c(O)[nH]c2ccccc12 | n | n | n | x | n | x | x
COc1ccc(CNC(=O)CNC(=O)CNS(=O)(=O)c2ccc(C)c(C)c2)cc1 | n | n | n | x | n | x | x
Cc1ccccc1-c1nc2sc(C)c(C)c2c(=O)o1 | n | n | n | x | n | x | x
Cc1ccc(S(=O)(=O)c2nc(C)oc2NCc2ccccc2)cc1 | n | n | n | n | 40 | n | 57
Cc1ccc(N=Nc2[nH]c3ccccc3c2O)cc1 | 67 | -61 | 101 | 100 | 109 | 83 | 81
Cc1cc(Cl)ccc1Nc1ncccc1C(N)=O | n | n | n | n | n | x | x
CCCSCC(=O)Nc1ncc2c(n1)-c1ccccc1CC2 | n | n | 66 | 60 | 62 | 71 | 90
CC1=C(C(=O)OC(C)C)C(c2ccc(Cl)cc2)n2c(s/c(=C\c3ccc(OCC(=O)O)cc3)c2=O)=N1 (centres undefined) | x | n | x | x | x | x | x
Cc1cc(NC(=O)COC(=O)c2cc(S(=O)(=O)N(C)C)ccc2Cl)no1 | n | x | n | x | n | x | x
CCNC(=S)N1CCN(C(=O)C(Cc2ccccc2)NC(C)=O)CC1 (centres undefined) | n | n | n | n | n | x | x
Nc1c(C(=O)NC2CC2)sc2nc3c(c(-c4ccco4)c12)CC/C3=C/c1ccco1 | 85 | x | 73 | 104 | 115 | 64 | 96
CC1(c2ccc3noc(-c4ccc(F)cc4)c3c2)OCCO1 | 89 | n | 74 | 86 | 83 | 78 | 111
CCCc1nc(SC2CCCC2)c2c(=O)n(C)c(=O)n(C)c2n1 | n | n | n | n | + | n | n
Clc1ccc(C2=CC(c3ccco3)n3ncnc3N2)cc1 (centres undefined) | 141 | -91 | 189 | 80 | + | 51 | 76
Cc1c(Cl)cccc1NC(=O)CSc1nccn1C | n | n | n | x | n | x | x
O=c1oc2c3c4c(cc2c(C(F)(F)F)c1CCN1CCOCC1)CCCN4CCC3 | 65 | u | 107 | 139 | 122 | 107 | 116
CCOc1cc(Br)c(Br)c(C=Nc2ccc(NC(C)=O)cc2)c1O | n | n | 31 | 131 | 44 | 71 | 116
O=C(COC(=O)c1ccc(Br)o1)NCc1ccccc1Cl | n | x | x | x | x | x | x
Nc1c(NCc2ccccc2F)c(=O)[nH]c(=O)n1Cc1ccccc1 | 93 | n | 86 | n | 97 | n | n
CCOc1ccc(-c2c(=O)n(O)c3ccccc3[n+]2[O-])cc1 | n | n | n | x | n | x | x
O=C(CNCc1cccs1)Nc1ccc(N2CCCCCC2)cc1 | n | n | n | n | n | x | x
CCOc1ccc(/C=C2\N=C(c3cccs3)OC2=O)cc1OC | n | u | n | n | n | x | x
Cc1ccn2cc(-c3ccc(O)c(O)c3)nc2c1 | n | -46 | n | x | 56 | 58 | 58
Cn1c(N)c(C(=O)CSc2nnc(C3CC3)n2-c2ccccc2)c(=O)n(C)c1=O | n | x | n | x | 58 | n | n
COC(=O)c1c(=O)n(O)c2ccc(OC)cc2[n+]1[O-] | 146 | -30 | 169 | 98 | 198 | 138 | 178
SMILES | GLD-1 TGE inh | MEX-5 binding | Bcl-xL primary | EBV gp42 block | MCL1-BIM inh | Bcl-xL conf | MCL1 BIM confirm
O=C(Cn1cnc([N+](=O)[O-])c1)NC1CCCC1 | n | n | n | n | n | x | x
CCc1nnc(NC(=O)CC23CC4CC(CC(Br)(C4)C2)C3)s1 | n | n | n | x | n | x | x
CC(C)C1Nc2ccc(C(=O)O)cc2C2C=CCC21 (centres undefined) | n | -54 | 48 | n | 82 | 36 | 48
Cc1cc[n+](-c2nc3ccccc3nc2[N-]S(=O)(=O)c2ccccc2)cc1 | n | n | n | n | n | x | x
CCc1cc(C(=O)Nc2ccc(OC)nc2)sc1C | 85 | -58 | 111 | x | 118 | 108 | 130
CN(Cc1ccccc1)S(=O)(=O)c1ccc(Cl)c(C(=O)NCCCN2CCOCC2)c1 | n | n | n | x | n | x | x
O=C1C=C(N(CCO)Cc2ccccc2)c2ccccc2C1=O | x | n | x | n | x | x | x
O=C(N/N=C/c1ccc([N+](=O)[O-])cc1)c1ccc(COc2ccccc2-c2ccccc2)cc1 | n | n | n | n | n | x | x
Cc1ccc(S(=O)(=O)Nc2cc(S(=O)(=O)N3CCOCC3)ccc2NCC2CCCO2)cc1 (centres undefined) | n | x | n | x | n | x | x
O=C(NCc1ccc(OC(F)(F)F)cc1)c1cccc2c1C(=O)c1ccc(N3CCCCC3)cc1S2(=O)=O | n | x | x | x | x | x | x
c1ccc(CN(Cc2ccccc2)c2nn[nH]n2)cc1 | n | n | n | n | 46 | n | n
Cc1ccccc1-n1ncc2c1CC(C)(C)CC2NC(=O)CCCN1CCCC1=O (centres undefined) | n | n | n | x | n | x | x
Cc1ccc(OCC(=O)c2cc(C)c(C)cc2C)c([N+](=O)[O-])n1 | n | n | n | n | n | x | x
Cc1ccc(S(=O)(=O)C2C(=O)N(C)C3(C)CC2c2ccccc2O3)cc1 (centres undefined) | n | n | n | n | n | x | x
c1coc(Cn2nnnc2CN2CCN(C3CCCC3)CC2)c1 | n | n | n | n | 40 | n | n
COC(=O)CCCC1=CC2=C(c3ccccc3)C(=O)C(C)(OC(=O)C3CCCC3)C(=O)C2=CN1CCCCO (centres undefined) | n | n | n | n | n | x | x
CN(C)CCN(C)Cc1c2ccccc2c(CN(C)CCN(C)C)c2ccccc12 | 123 | -64 | 172 | x | 189 | 77 | 102
N#CC1(C#N)C(c2ccccc2)OC23CCCCC2C1(C#N)C(=N)O3 (centres undefined) | 102 | -49 | 132 | n | 178 | n | n
COc1ccc(/C=N/NC(=O)COc2cccc3ccccc23)c(C(=O)O)c1OC | n | n | n | n | 54 | n | n
c1ccc(-c2nnc(CN3CCCc4ccccc43)o2)cc1 | n | n | 65 | n | 72 | 46 | 68
COCCN1CN(S(=O)(=O)c2ccc(Cl)cc2)c2nc3ccccc3nc21 | n | n | n | n | n | x | x
COCCN1CCn2c(nc3cc(NC(C)=O)ccc32)C1 | n | n | n | x | n | x | x
COc1ccc(-c2cc(C(F)(F)F)c3c(N)c(C(=O)NCCSC)sc3n2)cc1 | 58 | u | 80 | x | 78 | 81 | 85
CN(CC(=O)Nc1ccccc1Br)C(=O)CNC(=O)c1ccc(Oc2ccccc2)cc1 | n | n | n | x | n | x | x
COc1cccc(=O)c2c(C)n(CC(=O)c3ccccc3)c(C)c12 | n | n | n | n | 47 | n | n
CC1(/[N+]([O-])=C\c2ccccc2F)CCCCC1=O (centres undefined) | n | n | n | n | n | x | x
CC1CCCN(CC(O)COc2ccc(S(=O)(=O)N3CCCC3)cc2[N+](=O)[O-])C1 (centres undefined) | n | x | n | x | 54 | n | n
COc1ccc(-c2oc3cc(O)c(OC)c(O)c3c(=O)c2OC)cc1 | n | n | n | n | n | x | x

Assay outcomes deposited in PubChem by several laboratories.
